Measurements from PubChem BioAssay AID865 (The Scripps Research Institute Molecular Screening Center, 2007).
Some of the results follow. Values without a mark were called inactive. The source made the active and inactive calls.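 Rule for the calls: active = activation above the screen-wide mean activation plus 3 SD (cut at about 8% in these data); inactive = the rest.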

assay: activators of NFAT-driven beta-lactamase reporter, confirmation, counter-screen for GALR2 agonist project, CHO NFAT-bla cells, FRET readout (AID 865); settings: at 5.6 µM, stronger effect = higher value;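 note: 0% = DMSO with PBS wells and 100% = thapsigargin positive control wells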

Question: Which activation does the source give for `OC(COc1cccc2ccccc12)CN1CCN(c2ccccn2)CC1` (stereo unspecified) here?
Answer: 0.34%

Question: For `O=C(NC(=S)Nc1ccc(NC(=O)c2cccs2)cc1)c1ccc([N+](=O)[O-])cc1`, which activation is on record?
Answer: -1.18%

Question: For `C=CCN(CC=C)S(=O)(=O)c1ccc(C(=O)Nc2nc3c(s2)CCc2ccccc2-3)cc1`, which activation is on record?
Answer: 1.61%

Question: Which activation does the source give for `COCCN(CCOC)S(=O)(=O)c1ccc(C(=O)Nc2nc3c(s2)CCc2ccccc2-3)cc1` here?
Answer: 2.54%

Question: With `COc1ccccc1N1N=C(c2cccs2)CC1c1ccccc1` (stereo unspecified) as the molecule, how does the activation read?
Answer: 6.25%

Question: Which activation does the source give for `COc1ccc(C(=O)CN2C(=O)NC(C)(c3ccc(C)cc3)C2=O)cc1OC` (stereo unspecified) here?
Answer: -1.81%

Question: Which activation does the source give for `CC1(C)CC(=O)C=C(NCCN2CCNCC2)C1` here?
Answer: -2.3%

Question: With `Cc1csc(NC(=O)c2ccc(-c3ccc(Cl)cc3Cl)o2)n1` as the molecule, how does the activation read?
Answer: 0.5%

Question: With `Cn1c(=O)oc2cc(S(=O)(=O)N3CCC(C(=O)Nc4ccc(OC(F)(F)F)cc4)CC3)ccc21` as the molecule, how does the activation read?
Answer: 1.18%

Question: Which activation does the source give for `CCOc1ccc(C(O)Cn2c(=N)n(CCN3CCCCC3)c3ccccc32)cc1` (stereo unspecified) here?
Answer: -2.38%

Question: With `CCOc1ccc2nc(Nc3nc4ccc(NC(C)=O)cc4s3)sc2c1` as the molecule, how does the activation read?
Answer: 59.5% (active)

Question: For `O=C1COc2ccc(NC(=O)N3CCN(c4ccc(F)cc4)CC3)cc2N1`, which activation is on record?
Answer: -0.56%

Question: With `O=c1oc2cc(O)ccc2cc1-c1ccc(F)cc1` as the molecule, how does the activation read?
Answer: 7.16%

Question: Which activation does the source give for `COC(=O)c1ccc(NC(=O)C(C)N2C(=O)c3ccccc3C2=O)cc1` (stereo unspecified) here?
Answer: -1.44%

Question: Which activation does the source give for `CC(=O)N(Cc1cccs1)C1CCOC(C)(C)C1` (stereo unspecified) here?
Answer: -3.67%

Question: For `CC(=O)Oc1ccc(C(C)=O)c2c1OCCO2`, which activation is on record?
Answer: -1.79%

Question: With `C=CCn1c(Oc2ccc(C(=O)OC)cc2)nc2c1c(=O)n(C)c(=O)n2C` as the molecule, how does the activation read?
Answer: -0.9%

Question: Which activation does the source give for `O=[N+]([O-])c1ccccc1SNc1ccccn1` here?
Answer: -1.98%

Question: For `CCN(C(=O)CSc1ncn[nH]1)c1cccc2ccccc12`, which activation is on record?
Answer: -1.97%

Question: For `COc1ccc(Nc2oc(-c3ccccc3Cl)nc2C#N)cc1`, which activation is on record?
Answer: -0.84%

Question: With `Cc1ccc(CCC(=O)Nc2ncc(Cc3cc(Cl)ccc3Cl)s2)o1` as the molecule, how does the activation read?
Answer: 13.5% (active)

Question: For `CC/C(C)=N/Nc1nc2sc3c(c2c(=O)[nH]1)CC(C)(C)OC3`, which activation is on record?
Answer: -1.22%

Question: For `CCCOc1ccc(C(=O)C(CCC(CNCC)C(=O)c2ccc(OCCC)cc2)CNCC)cc1` (stereo unspecified), which activation is on record?
Answer: 0.75%

Question: For `COc1cc(SC#N)ccc1N=Cc1c(C)[nH]n(-c2ccc(C)cc2)c1=O`, which activation is on record?
Answer: 9.72% (active)

Question: Which activation does the source give for `Cc1ccc(Cc2c(C)nc3nc(SCC(=O)NCCN4CCOCC4)nn3c2C)cc1` here?
Answer: -0.81%

Question: For `Fc1ccc(N2N=C(c3cccs3)CC2c2ccco2)c(F)c1` (stereo unspecified), which activation is on record?
Answer: 0.42%
